Consider 70 compounds from PubChem BioAssay AID652042 (Broad Institute, 2013).

In all, about 1,100 compounds went through this assay and about 350 (32%) were called active. How the calls were made is not given here. Not all results are given here. Potency and affinity values are given separately.

The nature of this experiment: CEM21 lymphoblast cell cytotoxicity, dose response, cytotoxicity control for viral fusion inhibitor project, CellTiter-Glo luminescence, cherry-picked (AID 652042). The note with it: CEM21 cells viability, CellTiter-Glo ATP luminescence, 24 h; series mostly up to 35 µM; activity change, negative = cytotoxicity: at the top concentration.
With `COCCCn1c(-c2ccc(S(=O)(=O)N3CCOCC3)cc2)csc1=Nc1ccccc1`, the “activity change, negative = cytotoxicity” value was -20.8% (inactive).

For `O=C(CCc1ccc(S(=O)(=O)N2CCOCC2)cc1)Nc1nc(COc2ccccc2)cs1`, the “activity change, negative = cytotoxicity” value is -22.9% (inactive).

In the case of `O=C(CN1C(=O)c2ccccc2S1(=O)=O)N1CCc2ccccc21`, the “activity change, negative = cytotoxicity” value was -5.92% (inactive).

Turning to `Clc1ccc(-c2noc(CSc3nnc(-c4ccncc4)n3-c3ccccc3)n2)cc1`, the “activity change, negative = cytotoxicity” value is -16.1% (inactive).

For `Cc1cccc(C)c1NC(=O)N1CCN(c2nc3ccccc3s2)CC1`, the “activity change, negative = cytotoxicity” value is -12.1% (inactive).

For `COc1ccc(-c2nnn(CC(=O)N(Cc3cccs3)C(C)C(=O)NC3CCCC3)n2)cc1OC` (stereo not given), the “activity change, negative = cytotoxicity” value was -11.7% (inactive).

Regarding `O=C(NC1CCCCC1)C(c1cccs1)N(Cc1cccs1)C(=O)c1ccco1` (stereo not given), the “activity change, negative = cytotoxicity” value is -7.51% (inactive).

Consider `c1ccc2c(c1)OCC(CNc1ncnc3nc[nH]c13)O2` (stereo not given), for which the “activity change, negative = cytotoxicity” value is -3.4% (inactive).

Regarding `C[C@H]1CN([C@@H](C)CO)C(=O)c2c(c3ccccc3n2C)-c2ccccc2CO[C@H]1CN(C)C(=O)Cc1ccccc1`, the “activity change, negative = cytotoxicity” value was -12.5% (inactive).

Turning to `C[C@H](CO)N1C[C@H](C)[C@@H](CN(C)C(=O)[C@H](Cc2ccccc2)N(C)C)OCc2ccccc2-c2c(n(C)c3ccccc23)C1=O`, the “activity change, negative = cytotoxicity” value is -20.8% (inactive).

For the compound `C[C@H](C(=O)N(C)C[C@@H]1OCc2ccccc2-c2ccccc2C(=O)N([C@@H](C)CO)C[C@H]1C)c1ccccc1`, the “activity change, negative = cytotoxicity” value was -8.58% (inactive).

Consider `C[C@H]1CN([C@@H](C)CO)C(=O)c2c(c3ccccc3n2C)-c2ccccc2CO[C@H]1CN(C)C(=O)Nc1cccc(F)c1`, for which the “activity change, negative = cytotoxicity” value was -19.9% (inactive).

`COc1ccc(CNC(=O)N(C)C[C@H]2OCc3ccccc3-c3ccccc3C(=O)N([C@H](C)CO)C[C@@H]2C)cc1`: the “activity change, negative = cytotoxicity” value is -3.63% (inactive).

Regarding `CO[C@H](C(=O)N(C)C[C@@H]1OCc2ccccc2-c2c(n(C)c3ccccc23)C(=O)N([C@H](C)CO)C[C@@H]1C)c1ccccc1`, the “activity change, negative = cytotoxicity” value was -3.18% (inactive).

For `C[C@H](C(=O)N(C)C[C@@H]1OCc2ccccc2-c2ccccc2C(=O)N([C@@H](C)CO)C[C@@H]1C)c1ccccc1`, the “activity change, negative = cytotoxicity” value was -1.93% (inactive).

Turning to `C[C@H]1CN([C@@H](C)CO)C(=O)c2ccccc2-c2ccccc2CO[C@@H]1CN(C)C(=O)Nc1cccc(C(F)(F)F)c1`, the “activity change, negative = cytotoxicity” value is -19.8% (inactive).

Regarding `CC1(C)C2CCC1(C)C(OCCNCCOC(=O)Nc1ccccc1)C2` (stereo not given), the “activity change, negative = cytotoxicity” value was -25.1% (inactive).

Take `CCN1C(=O)[C@H]2[C@@H](c3ccc(C)cc3)N3C(=O)N(c4cccc(Br)c4)C(=O)[C@@]3(CC)[C@H]2C1=O`: the “activity change, negative = cytotoxicity” value is -6.07% (inactive).

As for `CCN1C(=O)[C@H]2[C@@H](c3ccc(C)cc3)N3C(=O)N(c4cccc(Br)c4)C(=O)[C@@]3(CC(C)C)[C@H]2C1=O`, the “activity change, negative = cytotoxicity” value was 1.19% [at 16 µM] (inactive).

With `C[C@H](CO)N1C[C@H](C)[C@H](CN(C)S(=O)(=O)c2cccs2)Oc2ccc(NC(=O)Cc3cn(C)c4ccccc34)cc2CC1=O`, the “activity change, negative = cytotoxicity” value was -4.75% (inactive).

As to `CCC(C)(C)NC(=O)C(NS(=O)(=O)c1cccs1)c1ccccc1` (stereo not given), the “activity change, negative = cytotoxicity” value was 4.01% (inactive).

Take `CC(C)OCCCNc1ncnc2c1[nH]c1ccccc12`: the “activity change, negative = cytotoxicity” value is -23.4% (inactive).

Take `CCOC(=O)/C=C1\Nc2ccccc2SC1=O`: the “activity change, negative = cytotoxicity” value was -1.22% (inactive).

For the compound `CCCCCn1c(C(C)NC(=O)CCC)nc2ccccc21` (stereo not given), the “activity change, negative = cytotoxicity” value is 1.39% (inactive).

Turning to `Cn1c(=O)n(-c2cccc(Cl)c2)c(=O)c2c3c(sc21)COC(C)(C)C3`, the “activity change, negative = cytotoxicity” value was -1.94% (inactive).

In the case of `C=CCN([C@@H](CC(C)C)C(=O)OC)S(=O)(=O)N(CC=C)[C@@H](CC(C)C)C(=O)OC`, the “activity change, negative = cytotoxicity” value was -22.3% (inactive).

As to `CN1CCc2ccccc2Cc2[nH]c3ccccc3c2CC1`, the “activity change, negative = cytotoxicity” value was 2.03% (inactive).

Regarding `Cc1sc2ncnc(N3CCN(S(=O)(=O)c4ccc(Br)cc4)CC3)c2c1C`, the “activity change, negative = cytotoxicity” value is -26.4% (inactive).

For the compound `Cc1ccc2nc(NC(=O)CCCC(=O)O)sc2c1`, the “activity change, negative = cytotoxicity” value is 1.57% (inactive).

With `CCc1cccc(NC(=O)C2CCN(S(=O)(=O)c3ccc4c(c3)CC(C)N4C(C)=O)CC2)c1` (stereo not given), the “activity change, negative = cytotoxicity” value is -22% (inactive).

As to `Cc1cccc(NC(=O)C2CCN(S(=O)(=O)c3ccc4c(c3)OCCCO4)CC2)n1`, the “activity change, negative = cytotoxicity” value was -10.3% (inactive).

Take `Cc1ccc(Cn2nnnc2CN2CCC(c3nc4ccc(Cl)cc4[nH]3)CC2)cc1`: the “activity change, negative = cytotoxicity” value was -15.9% (inactive).

With `COc1ccc(CN2CCC(C)(Oc3ccc4c(c3)OCO4)C2)c2ccccc12` (stereo not given), the “activity change, negative = cytotoxicity” value is -16.4% (inactive).

Take `CCN(C[C@H]1N[C@@](CC)(C(=O)OC)[C@H]2C(=O)N(Cc3ccccc3)C(=O)[C@@H]12)C(=O)Nc1ccc(OC)cc1`: the “activity change, negative = cytotoxicity” value is 2% (inactive).

Regarding `COC(=O)[C@@]1(C)[C@H]2C(=O)N(Cc3ccccc3)C(=O)[C@H]2[C@H]2CN=C(SCc3ccc(Cl)cc3)N21`, the “activity change, negative = cytotoxicity” value was -14.2% (inactive).

Consider `CCN1C(=O)[C@H]2[C@@H](c3ccc(C)cc3)N3C(=O)N(c4cccc(Cl)c4)C(=O)[C@@]3(CC)[C@H]2C1=O`, for which the “activity change, negative = cytotoxicity” value is 4.5% (inactive).

For the compound `CS(=O)(=O)N(Cc1ccc(Cl)cc1)c1ccc(C(=O)NCCSc2ccccn2)cc1`, the “activity change, negative = cytotoxicity” value is -17.6% (inactive).

In the case of `CC(=O)c1c(C)[nH]c(C(=O)OCCCCN2C(=O)c3ccccc3C2=O)c1C`, the “activity change, negative = cytotoxicity” value is -19.4% (inactive).

`COCC(=O)N1C[C@@H](C)[C@H](OC)CN(C)C(=O)c2ccc(NC(=O)c3ccc(OC)cc3)cc2OC[C@@H]1C`: the “activity change, negative = cytotoxicity” value was -0.433% (inactive).

In the case of `CO[C@H]1CN(C)C(=O)c2ccc(NC(=O)Nc3cccc(F)c3)cc2OC[C@@H](C)N(C(C)=O)C[C@H]1C`, the “activity change, negative = cytotoxicity” value is 3.06% (inactive).

With `CCCC(=O)Nc1ccc2c(c1)OC[C@H](C)N(C(=O)CN(C)C)C[C@@H](C)[C@H](OC)CN(C)C2=O`, the “activity change, negative = cytotoxicity” value is 1.57% (inactive).

Consider `CO[C@H]1CN(C)C(=O)c2ccc(NC(=O)C3CC3)cc2OC[C@@H](C)N(C(C)=O)C[C@@H]1C`, for which the “activity change, negative = cytotoxicity” value is 0.552% (inactive).

For `CCC(=O)Nc1ccc2c(c1)C(=O)N(C)C[C@@H](OC)[C@H](C)CN(C(=O)CC)[C@@H](C)CO2`, the “activity change, negative = cytotoxicity” value is -0.847% (inactive).

Take `CO[C@H]1CN(C)C(=O)c2cc(NC(=O)C3CCOCC3)ccc2OC[C@H](C)N(Cc2nccs2)C[C@H]1C`: the “activity change, negative = cytotoxicity” value was -7.3% (inactive).

For `CCN(CC)S(=O)(=O)c1ccc(N2CCCC2)c(NC(=O)Cc2cc(OC)c(OC)c(OC)c2)c1`, the “activity change, negative = cytotoxicity” value is -0.756% (inactive).

In the case of `O=C(c1cccc(S(=O)(=O)N2CCN(c3ccccc3)CC2)c1)N1CCCC(C(F)(F)F)C1` (stereo not given), the “activity change, negative = cytotoxicity” value is -13.9% (inactive).

Turning to `O=C1CCCCC1Sc1nnc(-c2ccc3c(c2)OCO3)o1` (stereo not given), the “activity change, negative = cytotoxicity” value is -4.91% (inactive).

Take `O=C(CN1C(=O)c2ccccc2S1(=O)=O)c1ccc2c(c1)OCCO2`: the “activity change, negative = cytotoxicity” value is -3.96% (inactive).

As for `Cc1ccccc1S(=O)(=O)NC(=O)C1(C)CCN1C(=O)CCc1ccc(Cl)cc1Cl` (stereo not given), the “activity change, negative = cytotoxicity” value was -0.499% (inactive).

As to `COc1ccc([C@@H]2[C@@H]3C(=O)N(C(C)(C)C)C(=O)[C@@H]3[C@]3(CC(C)C)C(=O)N(c4cccc(F)c4)C(=O)N23)cc1`, the “activity change, negative = cytotoxicity” value is -0.051% (inactive).

On to `COc1ccc(-c2cc(C(=O)NNC(=S)NC(=O)c3c(-c4ccccc4)noc3C)[nH]n2)cc1`, for which the “activity change, negative = cytotoxicity” value is -18.7% (inactive).

`Cc1onc(-c2ccccc2)c1C(=O)Nc1ccc(Br)cc1Cl`: the “activity change, negative = cytotoxicity” value is -6.29% (inactive).

Take `CC1(Cc2ccc(Cl)cc2)C(=O)Nc2ccc(S(=O)(=O)NC3CCCCC3)cc21` (stereo not given): the “activity change, negative = cytotoxicity” value was -16.2% (inactive).

As for `O=C(Nc1cccn(Cc2c(Cl)cccc2Cl)c1=O)c1ccc(Cl)cc1`, the “activity change, negative = cytotoxicity” value is -22.3% (inactive).

With `CCCCOc1ccc(S(=O)(=O)Nc2cccnc2)cc1`, the “activity change, negative = cytotoxicity” value is -6.62% (inactive).

Consider `CCCNC(=O)C[C@@H]1C[C@H]2c3cc(NC(=O)Cc4ccncc4)ccc3O[C@H]2[C@H](CO)O1`, for which the “activity change, negative = cytotoxicity” value is 0.915% (inactive).

With `CC1CCN(S(=O)(=O)c2cc(C(=O)N3CCN(c4ccccc4)CC3)ccc2Br)CC1`, the “activity change, negative = cytotoxicity” value was -29.4% (inactive).

In the case of `COc1ccccc1S(=O)(=O)N[C@H]1CC[C@H](CC(=O)N2CCN(C)CC2)O[C@H]1CO`, the “activity change, negative = cytotoxicity” value was -2.4% (inactive).

Turning to `Cc1ccc(C2CC(=O)c3cnc(N4CCc5ccccc5C4)nc3C2)cc1` (stereo not given), the “activity change, negative = cytotoxicity” value is 0.412% (inactive).

For the compound `O=C(Cc1ccncc1)N[C@H]1CC[C@@H](CCn2cc(-c3ccccc3F)nn2)O[C@@H]1CO`, the “activity change, negative = cytotoxicity” value was 1.85% (inactive).

For the compound `CN(C)Cc1cn(CC[C@@H]2CC[C@H](N)[C@H](CO)O2)nn1`, the “activity change, negative = cytotoxicity” value is -1.13% (inactive).

Take `CC[C@@]12C(=O)N(c3ccccc3)C(=O)N1[C@H](c1cccc(C)c1)[C@@H]1C(=O)N(Cc3ccccc3)C(=O)[C@@H]12`: the “activity change, negative = cytotoxicity” value is -8.41% (inactive).

Take `CC(C)(C)NC(=O)C(c1ccccc1)N(Cc1cccs1)C(=O)c1csnn1` (stereo not given): the “activity change, negative = cytotoxicity” value was 3.62% (inactive).

Consider `CC(C)(C)n1nnnc1C(c1cccs1)N(Cc1cccnc1)Cc1ccco1` (stereo not given), for which the “activity change, negative = cytotoxicity” value is -11.5% (inactive).

As to `COc1ccc(N2C(=O)N3[C@H](c4ccc(Cl)cc4)[C@@H]4C(=O)N(C5CCCCC5)C(=O)[C@@H]4[C@]3(C)C2=O)cc1`, the “activity change, negative = cytotoxicity” value was -13.4% (inactive).

As for `CCn1ncc(C2=NOC(C(=O)Nc3ccc(C)cc3)C2)c1C` (stereo not given), the “activity change, negative = cytotoxicity” value is 3.78% (inactive).

`c1csc(-c2csc3ncnc(NCCCN4CCOCC4)c23)c1`: the “activity change, negative = cytotoxicity” value is -3.21% (inactive).

Consider `O=C(C[C@@H]1C[C@@H]2c3cc(NC(=O)C4CCC4)ccc3O[C@@H]2[C@@H](CO)O1)NCC(F)(F)F`, for which the “activity change, negative = cytotoxicity” value was 1.57% (inactive).

`CS(=O)(=O)N1CCc2cc(-c3csc(NC(=O)Cc4cccs4)n3)ccc21`: the “activity change, negative = cytotoxicity” value was -6.69% [at 16 µM] (inactive).

Consider `CCNC(=O)C[C@H]1CC[C@@H]2[C@@H](COc3ccc(NC(=O)Cc4cccs4)cc3C(=O)N2C)O1`, for which the “activity change, negative = cytotoxicity” value is -2.64% (inactive).
